# LmPK inh – LmPK (Leishmania mexicana) enzyme inhibition; AID 1721; Q27686; 290,000 compounds, 0.37% hits; Potency, µM (titrated, usually from 57.5 µM), inactives show at the top dose activity change, negative = inhibition, actives largely listed as inhibitors; purified LmPK, Kinase-Glo ATP luminescence, 1 h; further: potency means the concentration at half of the fitted maximal effect; on the % scale 0 is the no-effect control and ±100 the full control effect
# Target sequence (Q27686 whole entry, looked up): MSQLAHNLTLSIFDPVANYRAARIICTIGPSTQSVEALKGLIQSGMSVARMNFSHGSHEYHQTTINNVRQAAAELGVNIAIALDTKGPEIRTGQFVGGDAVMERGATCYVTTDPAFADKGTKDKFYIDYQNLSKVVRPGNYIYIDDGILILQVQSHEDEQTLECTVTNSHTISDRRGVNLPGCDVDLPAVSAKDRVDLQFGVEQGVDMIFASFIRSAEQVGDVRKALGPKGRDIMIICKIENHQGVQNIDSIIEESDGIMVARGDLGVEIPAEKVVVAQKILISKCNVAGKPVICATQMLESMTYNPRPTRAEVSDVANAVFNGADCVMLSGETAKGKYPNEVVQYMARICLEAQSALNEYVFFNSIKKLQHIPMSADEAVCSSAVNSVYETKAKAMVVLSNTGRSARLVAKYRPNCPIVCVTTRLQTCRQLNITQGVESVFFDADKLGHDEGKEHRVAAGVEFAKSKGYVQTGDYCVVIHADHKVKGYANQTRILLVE
#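 Purified LmPK (0.1 nM) with 0.5 mM PEP and 0.1 mM ADP in imidazole buffer pH 7.2 with MgCl2/KCl, 1 h at room temperature. ATP formed was read by luciferase luminescence and normalized to no-enzyme and uninhibited controls.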
# FBPA Giardia inh – Giardia lamblia aldolase inhibition | A8B2U2 | purified Giardia FBPA | Potency, µM (series often up to 59.6 µM), for inactives: top-dose activity, negative = inhibition, usual class: inhibitors | 290,000 compounds, 0.71% hits | AID 2451; further: potency means the concentration at half of the fitted maximal effect; on the % scale 0 is the no-effect control and ±100 the full control effect; nearly all actives have a fitted effect of over 55% in size
#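 40 nM FBPA preincubated 10 min at RT with compound (up to 57.5 uM final), then substrate plus GAPDH/TPI/NAD/arsenate coupling and diaphorase/resazurin added. Fluorescence read after 20 min at RT, 525/598 nm.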
# TbPYK inhibitor – inhibitors of Trypanosoma brucei pyruvate kinase | Q57TT1 | Potency, µM (series often up to 76.8 µM), without a hit: top-dose activity, negative = inhibition, hits mostly inhibitors | AID 624173 | 410,000 compounds, 0.12% hits | TbPYK enzyme, Kinase-Glo Plus ATP luminescence, 45 min; further: potency means the concentration at half of the fitted maximal effect; on the % scale 0 is the no-effect control and ±100 the full control effect; nearly all actives have a fitted effect of over 50% in size
#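 Luminescent Kinase-Glo Plus end-point after 45 min room-temperature reaction of T. brucei pyruvate kinase started with 130 uM ADP (final). Buffer TEA 50 mM pH 7.2 with KCl, MgCl2, BSA, Tween-20; titration-based qHTS with fitted concentration-effect curves.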
# Shiga inhibitor – inhibitors of Shiga toxin in Vero cells. Vero cells, Shiga toxin protein synthesis inhibition reporter. inhibition, % at 38.7 µM. 290,000 compounds, 9.2% hits; in the data active means inhibition mostly above about 28%, no sharp cut-off; inactive means mostly below about 43%; further: 0% is about no effect
# RE007 growth inh – less growth of the S. pombe RE007 Vpr strain; Potency, µM (doses to about 92.2 µM), without a hit: top-dose activity change, negative = less growth, usual class: inhibitors; AID 651644; S. pombe RE007 Vpr strain, BacTiter-Glo ATP luminescence, 24 h; 360,000 compounds, 0.21% hits; active means well fitted falling curve with a large enough effect; inconclusive means small, poorly fitted or top-dose-only effect; inactive means no such curve, though single readings can be large or run the other way; further: potency means the concentration at half of the fitted maximal effect; on the % scale 0 is the no-effect control and ±100 the full control effect; nearly all actives have a fitted effect of over 50% in size
#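 Fission yeast RE007 carrying one integrated HIV-1 vpr copy, seeded at OD 0.01 in PMG+AL medium with 23 nL pinned compound. Grown 24 h at 30 degrees; viability read by BacTiter-Glo luminescence after 5 min.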
# Cycloheximide cs – counter-screen hit for Shiga toxin inhibitors, cycloheximide | cell reporter, cycloheximide protein synthesis inhibition counterscreen | max response, % | 300,000 compounds, 12% hits | AID 2314; in the data active means max response mostly above about 13%, no sharp cut-off; inactive means mostly below about 14%; further: read at 38.3 µM for the half of the compounds with a filed dose; 0% is about no effect
# The depositor's hits bear a star; u = inconclusive; x = no result given; + = active, no number; ! = not confirmed by another sample; [ ] = remark or other dose. This excerpt belongs to a sample that is enriched for hits. Unless noted, the call rests on the fitted dose curve; in most records, active means well fitted curve in the direction sought with a large enough effect; inconclusive means small, poorly fitted or top-dose-only effect, or another doubt; inactive means no such curve, though single readings can be large; an effect the other way counts as inactive or inconclusive.
SMILES,LmPK inh,FBPA Giardia inh,TbPYK inhibitor,Shiga inhibitor,RE007 growth inh,Cycloheximide cs
O=C(CSc1nnc2ccccn12)Nc1ccc2c(c1)OCO2,5%,0%,3%,31,0%,18*
CC(=O)c1cc(C(=O)Nc2cc(C)cc(C)c2)c2ccccn12,x,x,-3%,x,x,x
CC(=O)c1cc(F)c(N2CCN(C(=O)c3ccco3)CC2)cc1C,1%,-1%,-6%,0,3%,31*
N[C@H](C(=O)O)c1ccc(C(=O)O)cc1,x,1%,x,x,x,x
O=C(Nc1cccc(-c2nnc(-c3ccccc3)o2)c1)C1CC1,0%,-1%,3%,28,2%,27
COc1cc(/C=N/Nc2nncn2/N=C/c2ccc(O)c(OC)c2)ccc1O,14µM*,u,u,48*,-20%,13*
CCC1=C2CC[C@H]3C(=O)N(C)C(=O)[C@H]3[C@H]2[C@@]2(C)C(=O)N(CC(=O)OC)C(=O)N2C1=O,x,3%,x,x,x,x
Cc1ccc(-c2nc(-c3ccncc3)no2)cc1C,-10%,14%,-2%,133*,-19%,52*
O=C1CCC=C1C(O)c1ccc(Cl)cc1 (configuration not stated),x,0%,x,x,x,x
Cc1cc2c(c(=O)o1)[C@H](O)[C@H]1O[C@@H]1C2=O,x,-4%[12.9 µM],x,x,x,x
Cc1cccc(/C(N)=N/OC(=O)N2CCOCC2)c1,u,-2%,0%,101*,-19%,24*
O=C(Nc1cccc(C(=O)Nc2ccc(Br)cc2)c1)c1ccccc1,6%,5%,5%,25,-22%,16*
Cc1ccc(/C=N/NC(=O)CNC(=O)c2cccs2)cc1,-2%,x,-10%,19,-4%,15*
O=[N+]([O-])c1ccc(CSC2=NCCN2)cc1,0%,-25%,2%,x,-16%,2
Cc1ccc2c(=O)c(C(=O)c3cccc(Cl)c3)cn(CC(=O)Nc3ccccc3C(F)(F)F)c2n1,x,x,-2%,x,x,x
Cc1ccc(C(=O)N2CCCC(Nc3ccc(F)c(F)c3)C2)cn1 (configuration not stated),-9%,x,0%,-7,19%,1
Cc1c(C2Nc3ccccc3C(=O)N2O)cnn1C (configuration not stated),-4%,-11%,-1%,-2,3%,17*
Cc1cc2n(n1)SC(Nc1ccc(F)c(Cl)c1)N2 (configuration not stated),4%,u,-10%,+,-9%,32*
O=C(Oc1cccc(NC(=O)c2ccco2)c1)c1cccc(S(=O)(=O)N2CCCC2)c1,-5%,0%,-8%,25,-21%,18*
COc1cccc(C(=O)Nc2cc(C)on2)c1,x,x,3%,x,-14%,x
CC1(C)Cc2c(cnn2-c2cccc(F)c2)C(NC(=O)Cn2cccn2)C1 (configuration not stated),0%,x,6%,-5,-1%,19*
CC(=O)c1ccc(NC(=S)Nc2cccc3ccccc23)cc1,0%,-22%,-13%,106*,-6%,73*
Cc1cc(C)c2sc(NC(=O)C3=COCCO3)nc2c1,-12%,u,6%,120*,u,60*
C(=N\N1CCN(c2ccccn2)CC1)/c1ccco1,-9%,3%,0%,44*,-8%,22*
CCOc1ccc(-c2nn[nH]n2)cc1,-3%,2%,-2%,-8,0%,7
SMILES,LmPK inh,FBPA Giardia inh,TbPYK inhibitor,Shiga inhibitor,RE007 growth inh,Cycloheximide cs
O=C(O)c1ccc2c(=O)n3cc(C(=O)c4ccccc4O)cc(Cl)c3nc2c1,14%,u,-11%,-2,16%,34*
CCSC(=O)CCCCCCCCCCCO,4%,6%,-1%,1,3.2µM*,9
N#CC(=C(/N)Sc1ccccc1N)/C(C#N)=C(/N)Sc1ccccc1N,x,-2%,x,x,x,x
COc1ccc(-c2noc(N3CCC(C(=O)NCCCN4CCCC(C)C4)CC3)n2)cc1 (configuration not stated),0%,2%,-1%,18,-6%,+
CCOC(=O)c1cnc(SCC(C)C)nc1N,-5%,10%,0%,+,-4%,52*
COc1ccc(-c2noc(CSc3nnc(Cc4ccccc4)n3-c3ccccc3)n2)cc1OC,x,x,3%,x,x,x
Cc1ccccc1-c1nn2c(=O)cc(CN3CCN(C(=O)c4ccc(C(C)(C)C)cc4)CC3)nc2s1,x,x,4%,x,x,x
COc1ccc(S(=O)(=O)c2c(O)c(C)cc(NS(=O)(=O)c3ccc(Cl)cc3)c2C(C)C)cc1,x,x,4%,x,x,x
COc1ccc(C(=O)CSc2ccc(-c3ccco3)nn2)cc1,1%,-16%,-21%,-2,-16%,-4
CNc1nc(N)c(C(=O)Nc2cc(C)on2)s1,11%,u,-27%,88*,3%,30*
COc1ccc(C)cc1NC(=O)c1cnc2ccc(C)cn2c1=O,x,x,1%,x,x,x
Cn1c(-c2ccc(=O)[nH]c2)nc2ccccc21,-1%,u,4%,12,6%,15
O=C(CN(C(=O)CCC(=O)Nc1ccccn1)c1ccc(F)cc1)NCc1ccco1,14%,9%,-4%,28,-5%,-1
O=C(Nc1ccc2c(c1)OCO2)c1ccc(N2CCCC2)c([N+](=O)[O-])c1,0%,-11%,-8%,29,3%,34*
O=C(c1ccc(CS(=O)c2ccccc2Cl)o1)N1CCN(c2ccccc2F)CC1 (configuration not stated),x,x,0%,x,x,x
Cc1ccc(-c2nnnn2C2C/C(=N\NC(N)=S)C3OCC2O3)cc1 (configuration not stated),1%,-25%,-17%,39,8%,20*
CC(C)c1ccc(NC2CCCN(C(=O)c3ccco3)C2)cc1 (configuration not stated),-3%,x,-1%,43,2%,13*
CC(C)n1cc(/C=C2\NC(=O)N(c3cccc(Cl)c3)C2=O)c2ccccc21,-1%,-3%,-12%,-12,-7%,8
CNc1ccc(-c2nc(-c3ccncc3)no2)cc1[N+](=O)[O-],x,x,-26%,x,x,x
COc1cccc(C(=O)Nc2ccc(NC(C)=O)cc2)c1,u,-2%,-1%,62,3%,28*
Cc1ccc(-c2nnn(CC(=O)N3CCCCC3)n2)cc1,7%,-4%,0%,x,-8%,19*
Cc1ccc(Nc2c(-c3ccc(C)o3)nc3cnccn23)cc1,-7%,-4%,-24%,-13,7.9µM*!,-1
N#C/C(=C/c1ccc2c(c1)OCO2)C(=O)Nc1ccc(O)cc1,1%,10%,2%,54,-10%,49*

# Source: PubChem (National Center for Advancing Translational Sciences (NCATS))
